TDP1 cell CPT – DT40-hTDP1 cell growth loss with CPT; chicken DT40 Tdp1-/-;hTDP1 cells + 20 nM CPT, ATP luminescence, 48 h; Potency, µM (series often up to 46.2 µM), for inactives: top-dose activity change, negative = growth inhibition, hits mostly inhibitors; 420,000 tested, 12% active; further: potency means the concentration at half of the fitted maximal effect; nearly all actives have a fitted effect of over 55% in size
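Cell growth measured by CellTiter-Glo luminescence after a minimum 48 h, 37 C compound exposure with 20 nM CPT in Tdp1-knockout DT40 cells stably expressing hTDP1, seeded 400/well; qHTS titration format.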
Giardia kill – kills Giardia lamblia; AID 540267; 340,000 tested, 0.15% active; Giardia lamblia trophozoite viability; activity change, % at 7.66 µM, hits read low; in the data active means activity change below about -80%; inconclusive means between about -30% and that limit;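 further: parasites exposed to compound for two days anaerobically before the ATP read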
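Giardia lamblia trophozoites (100 cells/well) were incubated with compounds for 48 h at 37 deg C under anaerobic conditions. Viability was read as ATP content by one-step luminescence after 15-30 min at room temperature.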
TDP1 inh – TDP1 (human) enzyme inhibition. Potency, µM (top dose mostly 130 µM), for the others: at the top dose activity change, negative = inhibition, actives largely listed as inhibitors. recombinant TDP1, AlphaScreen DNA substrate cleavage. Q9NUW8. AID 485290. 350,000 tested, 0.28% active; further: potency means the concentration at half of the fitted maximal effect; nearly all actives have a fitted effect of over 40% in size
Target sequence (Q9NUW8 whole entry, looked up): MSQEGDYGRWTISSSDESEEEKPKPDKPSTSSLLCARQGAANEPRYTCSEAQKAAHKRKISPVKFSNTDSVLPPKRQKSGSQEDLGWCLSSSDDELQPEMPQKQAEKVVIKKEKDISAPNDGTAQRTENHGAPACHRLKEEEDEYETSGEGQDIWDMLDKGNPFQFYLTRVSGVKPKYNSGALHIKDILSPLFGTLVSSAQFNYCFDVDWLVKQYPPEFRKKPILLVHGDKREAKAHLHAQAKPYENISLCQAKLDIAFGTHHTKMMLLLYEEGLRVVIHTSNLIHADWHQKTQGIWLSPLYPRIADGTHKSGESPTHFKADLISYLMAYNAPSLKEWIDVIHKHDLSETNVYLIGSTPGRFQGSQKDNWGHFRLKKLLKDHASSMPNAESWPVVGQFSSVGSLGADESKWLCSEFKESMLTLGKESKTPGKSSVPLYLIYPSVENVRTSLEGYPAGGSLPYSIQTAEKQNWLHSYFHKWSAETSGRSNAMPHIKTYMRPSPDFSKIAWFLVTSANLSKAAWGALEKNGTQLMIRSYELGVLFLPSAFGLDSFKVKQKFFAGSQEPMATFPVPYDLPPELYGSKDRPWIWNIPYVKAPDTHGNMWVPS
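Recombinant E. coli-expressed Tdp1 (1 nM) preincubated with compound 15 min at RT, then 5'-biotin/3'-phosphotyrosine-FITC DNA substrate (15 nM) added for 5 min. AlphaScreen beads (10 ug/ml) added, 10 min RT; tyrosine-FITC cleavage read as signal loss.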
TDP1 cell noCPT – qHTS for Inhibitors of human tyrosyl-DNA phosphodiesterase 1 (TDP1): qHTS in cells in absence of CPT; Potency, µM (top dose mostly 46.2 µM), without a hit: at the highest dose activity change, negative = growth inhibition, usual class: inhibitors; DT40 Tdp1-/- hTDP1 cells, no CPT, ATP luminescence, 48 h; 420,000 tested, 15% active; further: potency means the concentration at half of the fitted maximal effect; nearly all actives have a fitted effect of over 55% in size
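Camptothecin absent (DMSO only). Human TDP1-complemented DT40 knockout cells, 400 cells/well, 37 °C for minimum 48 hr; ATP measured via CellTiter-Glo, 30 min dark incubation, luminescence.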
ELG1 DNA repair – blocks ELG1-dependent DNA repair in HEK293T cells. 330,000 tested, 2.3% active. AID 504467. HEK293T ELG1-luciferase reporter, luminescence, 16 h; DNA damage induced by 5-fluorouridine. Potency, µM (series often up to 46.1 µM), for the others: at the top dose activity change, negative = inhibition, most hits filed as inhibitors; further: potency means the concentration at half of the fitted maximal effect; nearly all actives have a fitted effect of over 55% in size
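In this reporter screen, reduction of luminescence relative to DMSO vehicle indicated activity. Compounds and 5-fluorouridine were added together to 2,000 cells per well, incubated for 16 hr at 37 °C, then developed with ONE-Glo.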
IL1B secr inh – inflammasome signaling inhibition, IL-1 beta readout | AID 743279 | THP-1 LPS/ATP IL-1B secretion, AlphaLISA, 16 h; active compounds read low | 360,000 tested, 4.7% active | activity change, % at 57.5 µM; in the data active means activity change below about -50%; inconclusive means mostly about -30% to -49%
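Secreted IL-1B measured by AlphaLISA bead assay after 16 h compound exposure of THP-1 cells; compounds (final up to 57.5 uM) added 1 h before LPS (250 ng/mL) and ATP (1.25 mM) stimulation; lower signal means less secretion.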
An asterisk follows results filed as active; i = inactive; ? = inconclusive; · = no result given; ! = repeats disagree; [ ] = dose if it differs, or a comment. Only some compounds are listed: those with a hit (about 19% of all), similar ones and a draw of the others. Unless noted, the call rests on the fitted dose curve; in most records, active means well fitted curve in the direction sought with a large enough effect; inconclusive means small, poorly fitted or top-dose-only effect, or another doubt; inactive means no such curve, though single readings can be large; an effect the other way counts as inactive or inconclusive. On the % scale 0 is the no-effect control and ±100 the full control effect.

SMILES | TDP1 cell CPT | Giardia kill | TDP1 inh | TDP1 cell noCPT | ELG1 DNA repair | IL1B secr inh
Cn1cccc1-c1cc(C(=O)N/N=C/c2cc(Br)ccc2O)[nH]n1 | 5.8µM* | 13.0 | 79.4µM* | 4.11µM* | ? | 111.3
COc1cc(OC)nc(Oc2ccccc2C(=O)Oc2ccc(Cl)cc2)n1 | ? | 6.4 | -4.3% | 16.4µM* | 0.4% | 3.3
Cc1cc(NC(=O)COC(=O)CCNS(=O)(=O)c2c(Cl)cccc2Cl)no1 | -13.9% | 9.2 | 5.4% | -14.5% | 5.3% | 0.0
N=C(N)c1ccc(OCCCCCOc2ccc(C(=N)N)cc2)cc1 | 1.84µM* | -26.8 | 4.3% | 2.06µM* | -12.2% | -2.4
CC(C(=O)NC(C)(C)C)n1c(C(c2ccccc2)c2ccccc2)nc2ccccc21 (stereo unspecified) | ? | · | · | ? | · | -2.1
CC(C)(C)NC(=O)C(c1cccc2ccccc12)n1c(=O)c(-c2ccco2)nc2ccccc21 (stereo unspecified) | 23.1µM* | · | · | ? | · | 14.0
CC(=O)Nc1ccc(C(=O)OCC(=O)N2CCC(Cc3ccccc3)CC2)cc1 | -22.6% | -19.5 | 2.0% | -28.1% | 6.51µM* | -3.5
Cc1ccc2c(C)c(C(=O)N3CCC(c4nc5ccccc5s4)CC3)oc2c1C | -29.3% | · | -5.7% | ? | · | ·
O=C(/C=C/c1c(Cl)cccc1Cl)NCCCn1ccnc1 | -0.4% | -0.3 | · | -31.9% | · | -5.8
COc1cc(OC)cc(-c2cc(N)n(S(=O)(=O)Cc3ccccc3)n2)c1 | ? | 11.2 | 2.9% | 18.4µM* | ? | -14.6
Cc1cccc(C)c1NC(=O)N1CCCC1C(=O)Nc1ccc(-n2cnnn2)cc1 (stereo unspecified) | 8.5% | 5.6 | 1.2% | ? | 8.8% | 41.0
CC1CC(C)CN(C(=O)COC(=O)CNS(=O)(=O)/C=C/c2ccccc2)C1 (stereo unspecified) | -2.1% | 17.1 | 2.1% | -4.6% | 8.9% | -12.8
Cc1ncc2c(c1CNS(=O)(=O)N(C)C)CCN(C(=O)/C=C/c1ccccc1)C2 | 6.1%[9.04 µM] | · | · | -8.6% | · | ·
Fc1cccc(CN2CCN(Cc3nc(CCc4ccccc4)no3)CC2)c1 | ? | 40.3 | 0.0% | ? | -7.6% | 14.7
COc1ccc2c(c1)c(C(=O)N/N=C/c1cccc(Br)c1)c(C)n2C | ? | -21.4 | · | 10.3µM* | -7.6% | 0.2
Cn1c(-c2nc(-c3ccccc3)cs2)nc2ccccc21 | 12.5% | · | -3.6% | ? | · | ·
CC(C)(C)OC(=O)N(CCc1ccccc1)Cc1cccc(OCc2cccc(NC(=O)c3ccccc3)c2)c1 | 23.1µM* | 8.2 | · | 18.4µM* | · | ?
CC(=O)C1CCC2C3CCC4CC(=O)CCC4(C)C3C=CC12C (stereo unspecified) | -16.2% | -20.8 | · | 14.6µM* | · | 11.1
CC[C@]12c3[nH]c4cc(-c5ccco5)ccc4c3CCN1C(=O)[C@@H](CC(=O)NCc1ccc(OC)c(OC)c1)C[C@@H]2C(=O)N1CCN(C(=O)C2CC2)CC1 | ? | 13.7 | 1.0%[56.1 µM] | ? | ? | ?
O=C(NCCCCc1ccccc1)c1cccc([N+](=O)[O-])c1 | 18.4µM* | -15.9 | 4.8% | 16.4µM* | -25.6% | -5.4
Cc1ccc(C(c2sc3nc(-c4ccco4)nn3c2O)N2CCN(Cc3ccccc3)CC2)cc1 (stereo unspecified) | -2.0% | · | 10.4% | -29.0% | · | ·
CCOCC(=O)Nc1nc2ccc(OCC)cc2s1 | ? | -12.4 | -10.9% | ? | ? | -13.7
Cc1ccc(-n2ncc3c2CC(C)(C)CC3NC(=O)CCc2ccc(=O)[nH]n2)cc1 (stereo unspecified) | 0.9% | 1.8 | 1.4% | 25.3% | -1.2% | -3.0
CS(=O)(=O)N(CC(=O)Nc1ccc(CC#N)cc1)c1ccc(C23CC4CC(CC(C4)C2)C3)cc1 | ? | -6.4 | 3.1% | 16.4µM* | ? | ?
Cc1ccc(-n2cc(CNCCc3cscn3)c(-c3ccc(F)cc3)n2)cc1 | ? | 1.9 | 6.0% | 23.1µM* | 6.8% | -94.2*
SMILES | TDP1 cell CPT | Giardia kill | TDP1 inh | TDP1 cell noCPT | ELG1 DNA repair | IL1B secr inh
Cc1cc(C(=O)N2CCOc3ccc(CN4CCC(Oc5cccnc5)CC4)cc3C2)c(C)o1 | -2.4%[9.04 µM] | · | · | ? | · | ·
COc1ccc2c(-c3cc4ccc(OCc5ccc(F)cc5)cc4oc3=O)cc(=O)oc2c1 | 7.31µM* | 4.4 | 0.0% | 11.6µM* | 4.4% | -8.9
COC(=O)[C@@]1(C)[C@H]2C(=O)N(C)C(=O)[C@H]2[C@H]2CN=C(SC)N21 | -4.7% | -0.8 | -0.7%[56.1 µM] | -9.8% | 11.4% | 4.6
COc1ccc(NS(=O)(=O)c2ccc(N3CCCC3)c(NC(=S)Nc3cccc(C)c3C)c2)cc1 | 11.6µM* | 12.4 | 5.7% | 9.2µM* | ? | ?
CCOc1ccc(S(=O)(=O)N2CCCC2)c2ccccc12 | ? | · | · | ? | · | 15.4
COc1ccc(C(=O)N(Cc2ccccc2)c2cccc(C)c2)cc1 | 14.6µM* | ? | -1.3% | ? | ? | 12.8
CN(C)CCNC(=O)c1sc2nc(-c3ccccc3)cc(C(F)(F)F)c2c1N | ? | -12.3 | 2.8% | 16.4µM* | -0.3% | -98.7*
CC1CCC(C(C)C)C(P(=O)(c2ccccc2)c2ccccc2)C1 (stereo unspecified) | · | · | 9.5% | · | · | ·
Cc1nn(C)cc1CNC(=O)c1cc2n(n1)C(C(F)(F)F)CC(c1cccs1)N2 (stereo unspecified) | ? | 4.7 | 4.2% | ? | 23.1µM* | -6.5
O=C(Cn1cc(C(F)(F)F)ccc1=O)NCCc1ccc(Cl)cc1Cl | -4.9% | 8.4 | 0.0% | -9.3% | 7.5% | 29.9
O=C1CC(c2cccc(Cl)c2)c2cc3c(cc2N1)CCC3 (stereo unspecified) | 4.61µM* | 2.4 | 0.0% | 2.91µM* | -11.4% | 36.5
Sc1ccccc1N=Cc1cccs1 | 0.1% | · | · | -28.1% | · | 22.3
Oc1ccc(Br)cc1C1C=C(c2ccc3c(c2)OCO3)NC(c2ccc(Br)cc2)N1 (stereo unspecified) | 10µM* | 5.2 | 2.9% | 7.94µM* | · | ·
Cc1cc(S(=O)(=O)NCc2nc(N3CCCC3)c3cc(Cl)ccc3n2)c(C)s1 | -4.5%[9.04 µM] | · | · | -6.9% | · | ·
O=C(NC1CCCCC1)c1ccc2c(c1)N(Cc1ccccc1F)C(=O)c1ccccc1S2 | ? | · | 1.9% | ? | · | ·
Cc1ccc2c(c1)Oc1ccc([N+](=O)[O-])cc1C(=O)N2 | 16.9% | 17.5 | 2.5% | 26.5% | -0.4% | 13.2
O=C(COc1ccc(S(=O)(=O)N2CCOCC2)cc1)NCc1ccccn1 | -11.1% | -8.8 | 2.3% | -6.3% | 22.2% | i
CCCC[C@@H]1CNCCN1CCc1cccc2ccccc12 | 23.1µM* | 1.3 | -3.7% | 18.4µM* | 6.6% | ?

High-throughput results (PubChem)
